Experimental data: PMC10726135, “HNF4α isoforms regulate the circadian balance between carbohydrate and lipid metabolism in the liver”
In all, about 18,000 sequences were measured (“log2 normalized intensity”: median about 0.36, highest 2% from about 7.3 on). This is one part of a sample in which the highest values are shown more often than they occur.

What follows are sequences tested against T1, HNF4alpha8 (COS-7 nuclear extract) (Homo sapiens, UniProt P41235-5 1-452) (assay: protein-binding microarray; COS-7 nuclear extract on double-stranded Agilent 4x180k PBM; binding buffer, salt, pH and temperature not given in the material; high values mean tight binding). Conditions: chain copies: 2; label: 3' end of strand 1 on the slide; dsDNA, one strand shown.
T1 sequence: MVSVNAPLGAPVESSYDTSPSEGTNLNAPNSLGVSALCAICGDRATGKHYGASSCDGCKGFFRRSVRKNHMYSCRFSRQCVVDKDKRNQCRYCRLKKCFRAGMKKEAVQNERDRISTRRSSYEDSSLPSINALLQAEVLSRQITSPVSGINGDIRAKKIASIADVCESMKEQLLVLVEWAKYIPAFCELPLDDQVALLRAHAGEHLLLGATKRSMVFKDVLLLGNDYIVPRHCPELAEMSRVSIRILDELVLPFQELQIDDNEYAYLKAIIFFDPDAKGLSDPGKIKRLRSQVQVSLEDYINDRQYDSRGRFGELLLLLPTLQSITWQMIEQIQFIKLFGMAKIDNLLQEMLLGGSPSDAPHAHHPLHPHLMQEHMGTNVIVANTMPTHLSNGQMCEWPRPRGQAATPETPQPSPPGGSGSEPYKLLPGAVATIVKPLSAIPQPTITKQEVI
Summary of the method: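 A custom Agilent SurePrint G3 4x180k array, spotted in quadruplicate with ~44,000 test sequences as ~60-nt oligonucleotides made double-stranded, was incubated with nuclear extracts. The extracts came from COS-7 cells transiently transfected by CaPO4 with a human HNF4α isoform expression vector. Bound HNF4α was imaged on an Agilent G2565CA scanner at 2-µm resolution, and the binding signal was taken as Agilent software's background-corrected, normalized gProcessedSignal.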

Sequence | binding signal
ACTTTGGGGAAATGACCTTTGTCCAGCTGTGCCTAGGGAGATTAGAGTATCGGTCGA | 7.84 log2 normalized intensity
CTGGAGTCCAAAGGTCAGCAAGCCTGGAGTGCCTAGGGAGATTAGAGTATCGGTCGA | 7.44 log2 normalized intensity
GTGGACTTTGCCTGCCCATCCCGTGGACTCGCCTAGGGAGATTAGAGTATCGGTCGA | 4.49 log2 normalized intensity
ACCAACCTGTCCAAAGGTCATCTGTCACTCGCCTAGGGAGATTAGAGTATCGGTCGA | 6.36 log2 normalized intensity
TCTTTAAGGACCACATCAAAGGTCATCTCTGCCTAGGGAGATTAGAGTATCGGTCGA | 5.09 log2 normalized intensity
CTGCTGGTTTTTGTCAAAGATAGTTGTAGTGCCTAGGGAGATTAGAGTATCGGTCGA | 1.62 log2 normalized intensity
ATTCTCTTATCTACTTTAAGATTTGACCCTGCCTAGGGAGATTAGAGTATCGGTCGA | 5.76 log2 normalized intensity
TTACTGGACTTGATCCATTCTACCCCTGTGGCCTAGGGAGATTAGAGTATCGGTCGA | 2.82 log2 normalized intensity
GAACTCTGACCTTTGCCCCCAGCCTCTCACGCCTAGGGAGATTAGAGTATCGGTCGA | 9.22 log2 normalized intensity
CACAGTGTTATTTGCTGAGGTGGGGGAGGTGCCTAGGGAGATTAGAGTATCGGTCGA | 0.772 log2 normalized intensity
AGGAGGAGGTTCCTGGAACTCTGACCTTTGGCCTAGGGAGATTAGAGTATCGGTCGA | 6.98 log2 normalized intensity
ATAAGGGGCAGCAAACCTACCTGAACTTTGGCCTAGGGAGATTAGAGTATCGGTCGA | 3.58 log2 normalized intensity
TCTTGACCAGGCAAGCTTGACCTTTGATCCGCCTAGGGAGATTAGAGTATCGGTCGA | 10 log2 normalized intensity
TTCCCCTCCCTTCCACCTTTGCCCTCCAAAGCCTAGGGAGATTAGAGTATCGGTCGA | 6.42 log2 normalized intensity
CTATCTCAGATAGCTTTAGCCGGACTTTGTGCCTAGGGAGATTAGAGTATCGGTCGA | 5.85 log2 normalized intensity
TGTTAGCAGAAACCATCTGGCTTGGCCCCCGCCTAGGGAGATTAGAGTATCGGTCGA | 4.14 log2 normalized intensity
CCATACCTCTTGCGTGTTATCTATGGAACAGCCTAGGGAGATTAGAGTATCGGTCGA | 1.67 log2 normalized intensity
CCTTTGGACTGTCCTTTGCTAGATTCTTTCGCCTAGGGAGATTAGAGTATCGGTCGA | 2.13 log2 normalized intensity
AGAGAGTTCTATGGGATGACCTTTGAGCAAGCCTAGGGAGATTAGAGTATCGGTCGA | 7.89 log2 normalized intensity
GGTCAATGTGCACATTCGAAGTTTTGCTCCGCCTAGGGAGATTAGAGTATCGGTCGA | 1.65 log2 normalized intensity
ACCAGCAATTTTCAGGGTTAAAAGTTCTGCGCCTAGGGAGATTAGAGTATCGGTCGA | 1.05 log2 normalized intensity
CTCCAGGGCACTGCCCTTTGGAACCTGCCCGCCTAGGGAGATTAGAGTATCGGTCGA | 6.57 log2 normalized intensity
GTCAGAGTGCTGCATGCAAAAAGGCTGACCGCCTAGGGAGATTAGAGTATCGGTCGA | 1.75 log2 normalized intensity

Sequence | binding signal
GTGACTCTAGGAACCTTTCTCCATACCTCTGCCTAGGGAGATTAGAGTATCGGTCGA | -0.874 log2 normalized intensity
CAATGTGACTGGAGCAGAGCGATCAAAGGTGCCTAGGGAGATTAGAGTATCGGTCGA | 1.37 log2 normalized intensity
TCTGCAAGGCAACTGACCTTTGGATCTGGGGCCTAGGGAGATTAGAGTATCGGTCGA | 8.01 log2 normalized intensity
GGGAGGAGGGCAACCTTTGAACTGGGTCTTGCCTAGGGAGATTAGAGTATCGGTCGA | 4.84 log2 normalized intensity
GATGAGTGACCTTTGACCTCAGAGAGCCGGGCCTAGGGAGATTAGAGTATCGGTCGA | 9.88 log2 normalized intensity
ATGGTTAAGGTGAAAGTCCGACTTTTAAGAGCCTAGGGAGATTAGAGTATCGGTCGA | 4.06 log2 normalized intensity
CACATGCTATTATTTTCCATCAGTGGACTTGCCTAGGGAGATTAGAGTATCGGTCGA | 3.95 log2 normalized intensity
CCCTGCCACTCTTTTTTAGACTTTGACCTCGCCTAGGGAGATTAGAGTATCGGTCGA | 10.2 log2 normalized intensity
TGCGTGTTATCTATGGAACATGGACTTTGAGCCTAGGGAGATTAGAGTATCGGTCGA | 9.28 log2 normalized intensity
TCGAATGGTATGCTAGAGTACTTGGACTTTGCCTAGGGAGATTAGAGTATCGGTCGA | 7.5 log2 normalized intensity
TCACAACCTCCCTTTGAAGGAGCCACTGGTGCCTAGGGAGATTAGAGTATCGGTCGA | -0.869 log2 normalized intensity
TTCACCTTTCGCCCTTTGTCCTATGACTCTGCCTAGGGAGATTAGAGTATCGGTCGA | 5.44 log2 normalized intensity
CAGTGAGGATGTGTGCTCGAGGTGGACTTTGCCTAGGGAGATTAGAGTATCGGTCGA | 7.48 log2 normalized intensity
TTTGTCAAATGCTTCCAAGAATTTAAGAGAGCCTAGGGAGATTAGAGTATCGGTCGA | -0.862 log2 normalized intensity
AGTCACACACACCTGTGTCCCCCAGGTCCAGCCTAGGGAGATTAGAGTATCGGTCGA | 3.56 log2 normalized intensity
ATGTGACCTTTTGGACCACAGAGTGACCTGGCCTAGGGAGATTAGAGTATCGGTCGA | 5.66 log2 normalized intensity
TACATTGGACAACTGTACTTTGGACTGGGGGCCTAGGGAGATTAGAGTATCGGTCGA | 6.69 log2 normalized intensity
GACCTTTGGACTTGATAGAGTTTAAGTCTTGCCTAGGGAGATTAGAGTATCGGTCGA | 7.2 log2 normalized intensity
TTATATCAGAGGAATGTCTGACCAACCTGTGCCTAGGGAGATTAGAGTATCGGTCGA | 0.807 log2 normalized intensity
TGGACTTTGGAATTAAGGAGATTTGGCTTTGCCTAGGGAGATTAGAGTATCGGTCGA | 5.99 log2 normalized intensity
CCATATCACATTTTAAGGTCTGGCATTCTTGCCTAGGGAGATTAGAGTATCGGTCGA | 1.1 log2 normalized intensity
GACATCTGGAAATGTTTGTAGGGACTTTGAGCCTAGGGAGATTAGAGTATCGGTCGA | 5.1 log2 normalized intensity
CGACCCCTCGAGGCAACCTTTGACCTGGTAGCCTAGGGAGATTAGAGTATCGGTCGA | 8.16 log2 normalized intensity
